Test [1] concerns Vero E6 infected with SARS-CoV-2. Description: morphology score (similarity to uninfected cells); higher = more like uninfected cells. As to conditions: 24 h.
The test system is the same in test [2]. In words: SARS-CoV-2 infection rate relative to infected DMSO; higher = more infection, active = 60 or less. The settings on record: 24 h.

Regarding `Cc1c(N(C)CS(=O)(=O)O)c(=O)n(-c2ccccc2)n1C` [metamizole] (10 µM), the morphology score in test [1] is 0.141. Besides, in test [2], the SARS-CoV-2 infection rate is 93.5% (inactive).

In the case of `CCN1C(=O)NC(c2ccccc2)C1=O` (configuration not stated) [ethotoin] (10 µM), in test [1], the morphology score was 0.221. For the same molecule, the SARS-CoV-2 infection rate in test [2] was 97% (inactive).

As for `C[N+](C)(C)CC#CCN1CCCC1=O` [oxotremorine-M] (10 µM), in test [1], the morphology score came out at 0.0604. Also, the SARS-CoV-2 infection rate in test [2] was 89.5% (inactive).

In the case of `CCN(c1cc(-c2ccc(CN3CCOCC3)cc2)cc(C(=O)NCc2c(C)cc(C)[nH]c2=O)c1C)C1CCOCC1` [tazemetostat] (10 µM), in test [1], the morphology score came out at 0.0658. For the same molecule, in test [2], the SARS-CoV-2 infection rate is 104% (inactive).

In the case of `CCC(=O)c1cc(-c2ccc(Cl)cc2)n(-c2ccc(S(N)(=O)=O)cc2)c1C` (10 µM), the morphology score in test [1] was determined as 0.104. Also, in test [2], the SARS-CoV-2 infection rate is 102% (inactive).

With `Cc1cc(Nc2ccc(NC(=O)c3ccc(Nc4ccnc5ccccc45)cc3)cc2)nc(N)n1` (0.833333 µM), the morphology score in test [1] is -0.0128. Besides, the SARS-CoV-2 infection rate in test [2] is 104% (inactive).

For `O=C(O)CCc1c(C(=O)O)[nH]c2cc(Cl)cc(Cl)c12` (10 µM), the morphology score in test [1] was -0.0263. In addition, the SARS-CoV-2 infection rate in test [2] is 104% (inactive).

Molecule `Nc1nc(NC2CC2)cc(-c2cccc(Cl)c2Cl)n1` (10 µM) displayed a morphology score in test [1] of 0.121. Also, in test [2], the SARS-CoV-2 infection rate was 97% (inactive).

In test [1], `CC(C)[C@@H]1C(=O)N(S(C)(=O)=O)[C@@H]2CCN(C(=O)/C=C/CN3CCCCC3)[C@H]21` (10 µM) yielded a morphology score of 0.0406. Also, in test [2], the SARS-CoV-2 infection rate is 106% (inactive).

Molecule `COc1ccc2ccc(=O)oc2c1CC=C(C)C` [osthol] (10 µM) yielded a morphology score in test [1] of 0.243. In addition, the SARS-CoV-2 infection rate in test [2] is 107% (inactive).

Take `COc1cc(SC)ccc1C(=O)N1CCC(Cc2ccccc2)CC1` (10 µM): the morphology score in test [1] was found to be 0.0267. Also, the SARS-CoV-2 infection rate in test [2] is 104% (inactive).

As for `CCn1cc(C(=O)O)c(=O)c2ccc(-c3ccncc3)cc21` [rosoxacin] (10 µM), in test [1], the morphology score stood at 0.148. In test [2], the SARS-CoV-2 infection rate is 112% (inactive).

Take `C#C[C@]1(O)CC[C@H]2[C@@H]3CCC4=CC(=O)CC[C@@H]4[C@H]3CC[C@@]21CC` [norgestrel] (10 µM): in test [1], the morphology score turned out to be 0.191. In addition, the SARS-CoV-2 infection rate in test [2] is 102% (inactive).

Regarding `CC(C)NC[C@@H](O)COc1ccc(CC(N)=O)cc1` (racemic) [atenolol-(+/-)] (10 µM), the morphology score in test [1] stood at 0.0556. Further, the SARS-CoV-2 infection rate in test [2] is 108% (inactive).

`Cc1cccc(NC(=O)c2ccc(C(F)(F)F)cc2C(=O)O)n1` (10 µM) displayed a morphology score in test [1] of -0.208. The SARS-CoV-2 infection rate in test [2] was 109% (inactive).

With `CC=CC1=C(C(=O)O)N2C(=O)[C@@H](NC(=O)[C@H](N)c3ccc(O)cc3)[C@H]2SC1` (mixture of isomers) [cefprozil] (10 µM), in test [1], the morphology score came out at 0.273. In test [2], the SARS-CoV-2 infection rate is 99% (inactive).

With `CCO[C@@H](Cc1ccc(OCCn2c(C)ccc2-c2ccc(SC)cc2)cc1)C(=O)O` [saroglitazar] (10 µM), the morphology score in test [1] came to 0.336. Moreover, the SARS-CoV-2 infection rate in test [2] is 92% (inactive).

In test [1], `C[C@H](/C=C/[C@H](C)C(C)(C)O)[C@H]1CC[C@H]2/C(=C/C=C3C[C@@H](O)C[C@H](O)C3)CCC[C@]12C` [paricalcitol] (10 µM) showed a morphology score of 0.0995. Besides, in test [2], the SARS-CoV-2 infection rate is 104% (inactive).

In the case of `COP(=O)(OC)OC(c1ccc(Cl)cc1)P(=O)(OC)OC` (configuration not stated) [mifobate] (10 µM), the morphology score in test [1] was -0.0183. For the same molecule, the SARS-CoV-2 infection rate in test [2] was 106% (inactive).

In test [1], `CCCN(CCc1cccs1)[C@H]1CCc2c(O)cccc2C1` [rotigotine] (10 µM) displayed a morphology score of -0.0144. For the same molecule, the SARS-CoV-2 infection rate in test [2] is 96.5% (inactive).

`O=C(O)C(=O)c1cn(Cc2ccccc2)c2ccc(-c3ccc(OC(F)(F)F)cc3)cc12` [tiplaxtinin] (10 µM) displayed a morphology score in test [1] of 0.0476. Besides, in test [2], the SARS-CoV-2 infection rate is 106% (inactive).

In test [1], `CCCCc1ccc(O)cc1O` [rucinol] (10 µM) returned a morphology score of -0.0981. Moreover, the SARS-CoV-2 infection rate in test [2] is 99% (inactive).

In test [1], `C=C(C)CN1CC[C@]23c4c5ccc(O)c4O[C@H]2c2[nH]c4ccccc4c2C[C@@]3(O)C1C5` (10 µM) registered a morphology score of 0.0617. For the same molecule, the SARS-CoV-2 infection rate in test [2] is 108% (inactive).

Regarding `CCS(=O)(=O)CCn1c([N+](=O)[O-])cnc1C` [tinidazole] (10 µM), the morphology score in test [1] was found to be 0.142. For the same molecule, in test [2], the SARS-CoV-2 infection rate is 108% (inactive).

Turning to `CC(C)CCN1c2nc(Nc3cc(F)c(O)c(F)c3)ncc2N(C)C(=O)[C@@H]1C` (0.833333 µM), the morphology score in test [1] came to 0.164. Also, the SARS-CoV-2 infection rate in test [2] was 106% (inactive).

In test [1], `O=C(NCNC(=O)NC1C(=O)NC(=O)N1CO)NC1C(=O)NC(=O)N1CO` (configuration not stated) [imidurea] (10 µM) gave a morphology score of -0.0758. Further, the SARS-CoV-2 infection rate in test [2] is 108% (inactive).

In turn, `CC(=O)NNC(=O)N1Cc2ccccc2Oc2ccc(Cl)cc21` (10 µM) registered a morphology score in test [1] of 0.0638. In test [2], the SARS-CoV-2 infection rate was 97.5% (inactive).

Molecule `C[S+](C)CC[C@H](N)C(=O)O` [cabagin] (10 µM) came in with a morphology score in test [1] of 0.00749. Moreover, the SARS-CoV-2 infection rate in test [2] is 109% (inactive).

In turn, `O=C1NC(O)CCN1[C@@H]1O[C@H](CO)[C@@H](O)[C@H]1O` (some centres not stated) [tetrahydrouridine] (10 µM) gave a morphology score in test [1] of 0.167. The SARS-CoV-2 infection rate in test [2] is 103% (inactive).

In turn, `O=C(O)c1cc(C(=O)O)c(C(=O)N(Cc2cccc(Oc3ccccc3)c2)[C@H]2CCCc3ccccc32)cc1C(=O)O` (10 µM) came in with a morphology score in test [1] of 0.189. Further, in test [2], the SARS-CoV-2 infection rate was 95.5% (inactive).

Molecule `CN(C)CCOC1=Cc2ccccc2Sc2ccc(Cl)cc21` [zotepine] (0.833333 µM) displayed a morphology score in test [1] of 0.061. In test [2], the SARS-CoV-2 infection rate is 106% (inactive).

The record behind these values is the supplement of paper PMC13380429.
